TGFb inhibitor: blocks TGF-b signaling; 410,000 tested, 1.2% active; HepG2 CAGA-GFP TGF-b/SMAD3 reporter, GFP fluorescence, 18 h; TGF-beta stimulated, 500 pg/mL final; Potency, µM (titrated, usually from 46.1 µM), most hits filed as inhibitors; also: nearly all actives have a fitted effect of over 65% in size
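First, reporter cells (HEPG2 CAGA-GFP) rested 2 h at 37 degrees C. Next, compounds were pinned in and TGF-beta added to 500 pg/mL final. After 18 h, GFP was imaged per cell and summed per well.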
D3 antag: antagonists of human D3 dopamine receptor; max response, negative = inhibition, %; AID 652054; 360,000 tested, 2.5% active; P35462; D3R cells, DiscoveRx beta-arrestin luminescence, antagonist mode; stronger effect = lower value; in the data active = max response below about -50%; inconclusive = no clear call, values can overlap the other calls
Target sequence (P35462 whole entry, looked up): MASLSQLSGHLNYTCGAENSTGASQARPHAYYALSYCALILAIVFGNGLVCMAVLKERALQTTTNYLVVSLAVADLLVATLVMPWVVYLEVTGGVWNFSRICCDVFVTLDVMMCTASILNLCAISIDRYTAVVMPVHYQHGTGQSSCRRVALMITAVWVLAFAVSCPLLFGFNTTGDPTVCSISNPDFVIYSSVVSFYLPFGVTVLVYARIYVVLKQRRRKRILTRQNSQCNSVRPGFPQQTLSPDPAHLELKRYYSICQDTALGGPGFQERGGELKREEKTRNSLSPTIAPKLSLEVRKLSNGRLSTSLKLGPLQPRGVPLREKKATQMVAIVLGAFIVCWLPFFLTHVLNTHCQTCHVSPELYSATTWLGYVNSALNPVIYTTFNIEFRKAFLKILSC
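Cells plated overnight at 1500 cells/well, then exposed to library compounds with dopamine controls for 90 minutes at 37 degrees C. DiscoveRx reagent added for 30–60 minutes at room temperature; luminescence read, quantitative HTS format.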
ATXN viability: viability counter-screen for ATXN expression inhibitors | S2 cells (HEK-293 line with an ATXN2-luciferase reporter) viability, CellTiter-Fluor protease fluorescence, 24 h | Potency, µM (titrated, usually from 56.7 µM), usual class: cytotoxic | 400,000 tested, 0.49% active | AID 651635; also: nearly all actives have a fitted effect of over 40% in size
HepG2 viability: HepG2 cytotoxicity, counter-screen for TGF-b inhibitors. HepG2 CAGA-GFP viability, ATP luminescence, 18 h. Potency, µM (series often up to 46.1 µM), actives largely listed as cytotoxic. 410,000 tested, 0.76% active
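HepG2 CAGA-GFP cells (1000/well, DMEM with 1% FBS) received compound, then TGF-beta at 500 pg/mL final, and were incubated 18 hours at 37 degrees C. Viability was read by CellTiter-Glo luminescence. Media-only wells were set as complete cell-killing and DMSO as no toxicity.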
DRD3 agonist: agonists of human D3 dopamine receptor; D3R DiscoveRx beta-arrestin cells, luminescence, 90 min; max activation, %; P35462; 410,000 tested, 0.58% active; in the data active = max activation above about 30%
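Agonist-mode cell screen: cells plated at 1500/well and incubated overnight at 37 °C, then exposed to library compounds for 90 min at 37 °C. Detection reagent was added for 30–60 min at room temperature, and luminescence was read.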
ATXN2 expr inh: reduces ATXN2 reporter expression in HEK-293 cells | Potency, µM (series often up to 57 µM), hits mostly inhibitors | 360,000 tested, 0.72% active | HEK-293 ATXN2-luciferase reporter, luminescence, 24 h; also: nearly all actives have a fitted effect of over 55% in size
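ATXN2-luciferase reporter cells (luciferase flanked by upstream and downstream ATXN2 gene portions) were treated 24 h at 37 °C with compounds at up to 57 uM. SteadyGlo luminescence gave expression; GF-AFC fluorescence gave viability.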
Of the large screens only hits and unclear results are named; the others gave an inactive call. The list is not random: actives were taken first. Their share in the collection is about 4.7%. Unless noted, calls follow the shape of the dose curve; as a rule, active = well fitted curve in the direction sought with a large enough effect; inconclusive = small, poorly fitted or top-dose-only effect, or another doubt; inactive = no such curve, though single readings can be large; an effect the other way counts as inactive or inconclusive.

O=C(O)c1cccc(Nc2c([N+](=O)[O-])c(=O)oc3ccccc23)c1	none
O=C(Nc1cccc(-c2csc(Nc3cccc(C(F)(F)F)c3)n2)c1)c1ccccc1	TGFb inhibitor inconclusive, ATXN viability 25.1µM, ATXN2 expr inh inconclusive
CCCCCCn1nc(C(=O)OCC(=O)c2c(N)n(C)c(=O)n(C)c2=O)c2ccccc2c1=O	TGFb inhibitor inconclusive, ATXN viability inconclusive, DRD3 agonist 32
O=[N+]([O-])c1ccc2c(c1)C=C/C2=C/c1ccccc1	TGFb inhibitor inconclusive (no result: D3 antag, ATXN viability, DRD3 agonist, ATXN2 expr inh)
CCOc1ccc(-c2cn3c(n2)sc2cc(C(=O)N4CCCC(C)C4)ccc23)cc1 (configuration not stated)	none (no result: D3 antag, ATXN viability, ATXN2 expr inh)
C[n+]1ccc(/C=C/c2cc[n+](C)c3ccccc23)c2ccccc21	TGFb inhibitor 7.1µM (no result: D3 antag, ATXN viability, DRD3 agonist, ATXN2 expr inh)
Cc1cc(C)cc(C(=O)NCc2nc(-c3cccc(NC(=O)c4ccccn4)c3)oc2C)c1	none (no result: TGFb inhibitor, D3 antag, HepG2 viability, DRD3 agonist, ATXN2 expr inh)
COCCCNC(=O)c1c(-c2ccccc2)c(-c2ccccc2)nn(C)c1=O	TGFb inhibitor inconclusive (no result: D3 antag, ATXN viability, ATXN2 expr inh)
O=C(NCc1ccccc1)[C@]1(C(F)(F)F)C[C@H](CCc2ccccc2)CCCO1	TGFb inhibitor inconclusive
NS(=O)(=O)c1ccc(NC(=O)c2c(F)cccc2Cl)cc1	none
Cc1ccc(N=C2c3ccccc3C(=O)C2[N+](=O)[O-])cc1C (configuration not stated)	D3 antag -58
Cc1ccc(C(=O)NCCc2nnc3n2CCN(Cc2cc(C)cc(C)c2)CC3)cc1	none (no result: TGFb inhibitor, D3 antag, HepG2 viability, DRD3 agonist, ATXN2 expr inh)
CC1CC(C)CN(CCCNC(=O)c2ccc3nc(N4CCOCC4)sc3c2)C1 (configuration not stated)	D3 antag -62.8
O=C(c1cc(-c2ccc(Cl)cc2)on1)N(Cc1cccc(F)c1)Cc1ccco1	none (no result: D3 antag)
Clc1ccc(CSC2=NCCCN2)cc1Cl	D3 antag -57
O=C(CS(=O)Cc1ccco1)NCC=CCOc1cc(CN2CCCCC2)ccn1 (configuration not stated)	none (no result: TGFb inhibitor, D3 antag, ATXN viability, HepG2 viability, DRD3 agonist)
COc1cc2c(cc1OC)C(c1ccc(-c3cc(Cl)ccc3Cl)o1)=NCC2	ATXN viability inconclusive, ATXN2 expr inh inconclusive
CCOC(=O)c1c(CC(C)C)csc1NC(=O)CCl	ATXN viability inconclusive, HepG2 viability 20µM
Cc1nn2c(NCCN(C)C)c3c(nc2c1-c1ccccc1)CCCC3	TGFb inhibitor 11µM (no result: ATXN viability)
CN(C)CC(CCC(CN(C)C)C(=O)c1ccccc1)C(=O)c1ccccc1 (configuration not stated)	TGFb inhibitor 6.3µM, D3 antag -80, ATXN viability 7.5µM, ATXN2 expr inh 7.5µM
COc1ccc(S(=O)(=O)n2nc(-c3ccco3)nc2NCc2ccc(OC)c(OC)c2)cc1	ATXN viability inconclusive (no result: D3 antag)
N#CC(=C1Nc2ccccc2S1)c1ccnc(OCc2ccc(CN3CCOCC3)cc2)n1	ATXN2 expr inh 0.014µM (no result: TGFb inhibitor, D3 antag, ATXN viability, HepG2 viability, DRD3 agonist)
CCNC(=O)/C(C#N)=C/c1c(N(Cc2ccccc2)Cc2ccccc2)nc2ccccn2c1=O	TGFb inhibitor inconclusive
COc1cc2c(-c3ccccc3C)nc3c(c(C)nn3-c3ccccc3)c2cc1OC	DRD3 agonist 41.4 (no result: D3 antag)
O=C(O)CSc1cc(NS(=O)(=O)c2cccc([N+](=O)[O-])c2)c2ccccc2c1O	TGFb inhibitor 10µM, D3 antag -51, ATXN2 expr inh inconclusive
Nc1nc(Nc2ccc(S(N)(=O)=O)cc2)nn1C(=O)c1c(F)cccc1F	ATXN2 expr inh 12.2µM (no result: TGFb inhibitor, D3 antag, ATXN viability, HepG2 viability, DRD3 agonist)
COc1cccc(C2=CC(c3ccccc3O)NC(C)(C)N2)c1 (configuration not stated)	none (no result: D3 antag, ATXN viability, DRD3 agonist, ATXN2 expr inh)
Cc1ccc(C)c(N2CCN(C(=O)c3ccccc3Br)CC2)c1	none

Screens (PubChem BioAssay)
